About 2,000 (36%) of roughly 5,500 compounds were called active. Not shown: some 18% with an inconclusive outcome. The list shows a part of the results. A number with no mark means an inactive call. Cut-off read from the data, not from the text of the source: active = normalized growth mostly below about 0.91 (no sharp cut-off); inconclusive = no clear call, values can overlap the other calls; inactive = mostly above about 0.92.
Assay: chemical genetic growth profiling, strain panel (AID 1159580);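 note: tested at 20 µM; growth read once vehicle control cultures reached saturation at 30 °C; 1 = growth at the plate median or of vehicle wells; lower values mean less growth of the strain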
Conditions: S. cerevisiae deletion strains, growth OD
[1] = locus YDL101C, strain DUN1, active compounds read low
[2] = locus YHR030C, strain SLT2, active compounds read low

CCCCCCCC1CC/C(=C\c2ccc(/C=C3\CCC(CCCCCCC)C3=O)cc2)C1=O (configuration not stated)
normalized growth (locus YAL013W, strain DEP1, active compounds read low): 1.01
normalized growth (locus YBR229C, strain ROT2, active compounds read low): 1.01
normalized growth [1]: 0.985
normalized growth (locus YDL134C, strain PPH21, active compounds read low): 1.01
normalized growth (locus YDR150W, strain NUM1, active compounds read low): 0.936
normalized growth (locus YEL061C, strain CIN8, active compounds read low): 0.999
normalized growth (locus YGR078C, strain PAC10, active compounds read low): 0.998
normalized growth [2]: 1.07
normalized growth (locus YHR087W, strain rtc3, active compounds read low): 1.01
normalized growth (locus YJL187C, strain SWE1, active compounds read low): 1.01
normalized growth (locus YJR043C, strain POL32, active compounds read low): 1.01
normalized growth (locus YJR075W, strain HOC1, active compounds read low): 1.04
normalized growth (locus YLR039C, strain RIC1, active compounds read low): 1.05
normalized growth (locus YLR058C, strain SHM2 (second series), active compounds read low): 1.01
normalized growth (locus YLR085C, strain ARP6, active compounds read low): 1.02
normalized growth (locus YLR262C, strain YPT6, active compounds read low): 1.04
normalized growth (locus YML094W, strain GIM5, active compounds read low): 0.979
normalized growth (locus YMR219W, strain ESC1, active compounds read low): 1
normalized growth (locus YMR263W, strain SAP30, active compounds read low): 1.01
normalized growth (locus YNL153C, strain GIM3, active compounds read low): 1
normalized growth (locus YNL298W, strain CLA4 (second series), active compounds read low): 1.04
normalized growth (locus YNL322C, strain KRE1, active compounds read low): 0.994
normalized growth (locus YNR030W, strain Alg12, active compounds read low): 1
normalized growth (locus YPL055C, strain LGE1, active compounds read low): 0.97
normalized growth (locus YPL241C, strain CIN2, active compounds read low): 0.978
normalized growth (locus YPR135W, strain CTF4, active compounds read low): 1.03

CCCCCCCC1CCC/C1=N/OC(=O)c1cccs1 (configuration not stated)
normalized growth (locus YAR019C, strain CDC15, active compounds read low): 1.01
normalized growth (locus YBL105C, strain PKC1, active compounds read low): 1.01
normalized growth (locus YBR135W, strain CKS1, active compounds read low): 1.01
normalized growth (locus YBR136W, strain MEC1, active compounds read low): 1
normalized growth (locus YBR160W, strain CDC28, active compounds read low): 0.997
normalized growth (locus YDL017W, strain CDC7, active compounds read low): 0.995
normalized growth (locus YDL028C, strain MPS1, active compounds read low): 0.999
normalized growth [1]: 0.973
normalized growth (locus YDL108W, strain KIN28, active compounds read low): 0.996
normalized growth (locus YDL132W, strain cdc53, active compounds read low): 0.991
normalized growth (locus YDL214C, strain PRR2, active compounds read low): 0.965
normalized growth (locus YDR052C, strain DBF4, active compounds read low): 0.983
normalized growth (locus YDR054C, strain cdc34, active compounds read low): 0.989
normalized growth (locus YDR226W, strain ADK1, active compounds read low): 0.996
normalized growth (locus YDR477W, strain SNF1, active compounds read low): 0.957
normalized growth (locus YER123W, strain YCK3, active compounds read low): 0.947
normalized growth (locus YER133W, strain GLC7, active compounds read low): 0.97
normalized growth (locus YFL009W, strain cdc4, active compounds read low): 0.992
normalized growth (locus YFL029C, strain CAK1, active compounds read low): 1.01
normalized growth (locus YFR003C, strain YPI1, active compounds read low): 1.01
normalized growth (locus YFR019W, strain FAB1, active compounds read low): 0.938
normalized growth (locus YFR028C, strain CDC14, active compounds read low): 0.98
normalized growth (locus YGR040W, strain KSS1, active compounds read low): 0.967
normalized growth (locus YGR052W, strain FMP48, active compounds read low): 0.988
normalized growth (locus YGR092W, strain DBF2, active compounds read low): 0.906
normalized growth [2]: 0.763 (active)
normalized growth (locus YHR079C, strain IRE1, active compounds read low): 0.871
normalized growth (locus YHR082C, strain KSP1, active compounds read low): 1.07
normalized growth (locus YHR205W, strain SCH9, active compounds read low): 0.753
normalized growth (locus YIL147C, strain SLN1, active compounds read low): 0.992
normalized growth (locus YJL095W, strain BCK1, active compounds read low): 0.91
normalized growth (locus YJL128C, strain PBS2, active compounds read low): 1.01
normalized growth (locus YJL157C, strain FAR1, active compounds read low): 0.967
normalized growth (locus YJR016C, strain ILV3, active compounds read low): 0.99
normalized growth (locus YJR066W, strain TOR1 (second series), active compounds read low): 0.934
normalized growth (locus YJR066W, strain TOR1, active compounds read low): 0.986
normalized growth (locus YKL048C, strain ELM1, active compounds read low): 0.985
normalized growth (locus YKL067W, strain YNK1, active compounds read low): 0.939
normalized growth (locus YKL101W, strain HSL1, active compounds read low): 0.934
normalized growth (locus YKL193C, strain SDS22, active compounds read low): 1.02
normalized growth (locus YKL203C, strain TOR2, active compounds read low): 1
normalized growth (locus YLR113W, strain HOG1, active compounds read low): 0.739 (active)
normalized growth (locus YLR133W, strain CKI1, active compounds read low): 0.96
normalized growth (locus YLR403W, strain SFP1, active compounds read low): 0.945
normalized growth (locus YML070W, strain DAK1, active compounds read low): 0.902
normalized growth (locus YMR001C, strain CDC5, active compounds read low): 1.02
normalized growth (locus YMR205C, strain PFK2 (second series), active compounds read low): 0.944
normalized growth (locus YMR277W, strain FCP1, active compounds read low): 1.03
normalized growth (locus YNL006W, strain LST8, active compounds read low): 1.01
normalized growth (locus YNL020C, strain ARK1, active compounds read low): 0.896
normalized growth (locus YNL161W, strain CBK1, active compounds read low): 1.02
normalized growth (locus YNL183C, strain NPR1, active compounds read low): 0.944
normalized growth (locus YNL207W, strain RIO2, active compounds read low): 0.976
normalized growth (locus YNL222W, strain SSU72, active compounds read low): 1.02
normalized growth (locus YNL307C, strain MCK1 (second series), active compounds read low): 0.901
normalized growth (locus YOL078W, strain AVO1, active compounds read low): 1.02
normalized growth (locus YOL136C, strain PFK27, active compounds read low): 0.961
normalized growth (locus YOR061W, strain CKA2, active compounds read low): 0.88
normalized growth (locus YOR119C, strain RIO1, active compounds read low): 1.03
normalized growth (locus YOR231W, strain MKK1, active compounds read low): 0.859
normalized growth (locus YOR329C, strain SCD5, active compounds read low): 1.02
normalized growth (locus YPL031C, strain PHO85, active compounds read low): 0.935
normalized growth (locus YPL153C, strain RAD53, active compounds read low): 0.937
normalized growth (locus YPL204W, strain HRR25, active compounds read low): 0.919
normalized growth (locus YPL209C, strain IPL1, active compounds read low): 1
normalized growth (locus YPL256C, strain CLN2, active compounds read low): 0.858 (active)
normalized growth (locus YPR025C, strain CCL1, active compounds read low): 1.02
normalized growth (locus YPR106W, strain ISR1, active compounds read low): 0.999
normalized growth (locus YPR111W, strain DBF20, active compounds read low): 0.991
normalized growth (strain NNK1, active compounds read low): 0.987
normalized growth (strain TSCII, active compounds read low): 0.995

Source: PubChem BioAssay AID1159580 (chemical genetic matrix, 2015)
